Sampled rows, rich in hits. Any-hit rate of the full collection: about 21%.
Shiga inhibitor: blocks Shiga toxin action in Vero cells | AID 2315 | hit rate 9.2% among 290,000 | inhibition, % at 38.7 µM | Vero cells, Shiga toxin protein synthesis inhibition reporter; in the data active = inhibition mostly above about 28%, no sharp cut-off; inactive = mostly below about 43%; also: 0% is about no effect
SARS PLP yeast: blocks SARS-CoV papain-like protease in a yeast assay; S. cerevisiae expressing SARS-CoV PLpro, growth rescue; hit rate 0.19% among 330,000; Potency, µM (doses to about 32.9 µM), for the others: at the top dose activity, positive = growth rescue, most hits filed as activators; calls by dose curve; also: potency is read from the fitted curve at half-maximal effect; 0% is about no effect; nearly all actives have a fitted effect of over 55% in size
Cycloheximide cs: counter-screen hit for Shiga toxin inhibitors, cycloheximide. cell reporter, cycloheximide protein synthesis inhibition counterscreen. max response, %. hit rate 12% among 300,000. AID 2314; in the data active = max response mostly above about 13%, no sharp cut-off; inactive = mostly below about 14%; also: read at 38.3 µM for the half of the compounds with a filed dose; 0% is about no effect
NS1 function inh: blocks influenza NS1 protein function | Potency, µM (doses to about 46.1 µM), for the others: at the top dose activity, positive = more growth | hit rate 0.4% among 270,000; calls by dose curve; also: potency is read from the fitted curve at half-maximal effect; actives are rising curves; nearly all actives have a fitted effect of over 50% in size
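Recovery from NS1-induced slow growth read by OD600 in budding yeast switched to galactose assay medium (pH 6.0, -URA) at 1:100 dilution. Compound 23 nl per well; the matching strain lacking NS1 serves as control.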
Pf growth 96h: inhibits malaria parasite growth, 96 h. P. falciparum luciferase reporter growth, 96 h. Potency, µM (titrated, usually from 28.7 µM), for inactives: at the highest dose activity change, negative = inhibition, actives largely listed as inhibitors. hit rate 6.9% among 320,000. AID 504834; also: potency is read from the fitted curve at half-maximal effect; % is scaled to controls: 0 for no effect and ±100 for the full control effect
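Parasite growth measured via integrated firefly luciferase reporter in P. falciparum. Infected erythrocytes at 2% hematocrit, 0.05% parasitemia final were treated 96 hours at 37 C under 5% CO2, and luminescence was read.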
Pf growth 48h: inhibits P. falciparum growth in the first generation, 48 h; AID 504832; hit rate 5.9% among 310,000; P. falciparum luciferase growth in erythrocytes, 48 h; Potency, µM (doses to about 28.7 µM), for the others: at the top dose activity change, negative = inhibition, hits mostly inhibitors; also: potency is read from the fitted curve at half-maximal effect; % is scaled to controls: 0 for no effect and ±100 for the full control effect
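Parasite viability was followed by luminescence of a genomically integrated firefly luciferase. Cultures held 0.1% parasitemia at 2% hematocrit (final), incubated under 5% CO2 at 37 C.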
* marks the source's active call; other numbers are inactive results. Unless noted, calls follow the shape of the dose curve; as a rule, active = well fitted inhibition curve with a large enough effect; inconclusive = small, poorly fitted or top-dose-only effect, or another doubt; inactive = no such curve, though single readings can be large or run the other way.

Results for CCCn1nnc(NC(=O)/C=C/c2ccco2)n1 ?
Shiga inhibitor: 16.6; SARS PLP yeast: -1.3%; Cycloheximide cs: 13.6; NS1 function inh: -2.5%; Pf growth 96h: 36.1%; Pf growth 48h: 40.1%

What do the screens show for `COc1cccc(C2CC(c3cccc(C)c3)n3ncnc3N2)c1` (stereo not drawn)?
Shiga inhibitor: -2.1; SARS PLP yeast: 1.1%; Cycloheximide cs: -2.8; NS1 function inh: -6.2%; Pf growth 96h: inconclusive; Pf growth 48h: -10.0%

How did CC(=O)c1ccc(NC(=O)N2CCCC(C(=O)c3ccc4c(c3)OCO4)C2)cc1 (stereo not drawn) do in these assays?
Shiga inhibitor: 52.8*; SARS PLP yeast: -1.7%; Cycloheximide cs: 15.7*; NS1 function inh: -2.7%; Pf growth 96h: inconclusive; Pf growth 48h: 38.2%

How did CCC(=O)OC1(C)C(=O)C2=COC(c3ccc(OC)cc3)=CC2=C(Br)C1=O (stereo not drawn) do in these assays?
Shiga inhibitor: -2.7; SARS PLP yeast: 6.5%; Cycloheximide cs: -2.1; NS1 function inh: -67.7%; Pf growth 96h: 30.7%; Pf growth 48h: 40.5%

Results for O=C(CCl)N(CCc1ccccc1)CCc1ccccc1 ?
Shiga inhibitor: -3.1; SARS PLP yeast: -17.9%; Cycloheximide cs: 19.4; NS1 function inh: -22.1%; Pf growth 96h: inconclusive; Pf growth 48h: 11.7µM*

Results for Cc1cc(O)c(C(=O)/C=C/c2ccc(C(C)C)cc2)c(=O)o1 ?
Shiga inhibitor: 66.3*; SARS PLP yeast: 1.1%; Cycloheximide cs: 52.7*; NS1 function inh: -16.4%; Pf growth 96h: -10.5%; Pf growth 48h: 16.6%

What do the screens show for `Cc1cc(NC(=O)Cc2cc(F)cc(F)c2)no1`?
Shiga inhibitor: -1.9; SARS PLP yeast: 0.2%; Cycloheximide cs: 8.6; NS1 function inh: 0.4%; Pf growth 96h: 41.9%; Pf growth 48h: -7.2%

Results for O=C(O)C1C2CCC(O2)C1C(=O)Nc1ccc(O)cc1 (stereo not drawn) ?
Shiga inhibitor: 10.2; SARS PLP yeast: -0.8%; Cycloheximide cs: 9.3; NS1 function inh: 16.2%; Pf growth 96h: 61.1%; Pf growth 48h: 22.7%

Results for COCCNc1nnc(SC(C)C(=O)Nc2ccc(-c3nc4ccc(C)cc4s3)cc2)s1 (stereo not drawn) ?
Shiga inhibitor: 93.2*; SARS PLP yeast: 16.7%; Cycloheximide cs: 28.2*; NS1 function inh: 28.7%; Pf growth 96h: inconclusive; Pf growth 48h: 5.4%

How did Cn1cc(C(=O)NCc2ccc(F)cc2)c(=O)c2cc(S(=O)(=O)N3CCCCC3)ccc21 do in these assays?
Shiga inhibitor: -10.7; SARS PLP yeast: -2.9%; Cycloheximide cs: -4.0; NS1 function inh: 4.1%; Pf growth 96h: -25.1%; Pf growth 48h: 14.7µM*

Results for Cc1nn(-c2ccc(N3CCOCC3)nn2)c(C)c1CCC(=O)Nc1ccccc1 ?
Shiga inhibitor: 19.8; SARS PLP yeast: -1.3%; Cycloheximide cs: 25.5*; NS1 function inh: -2.4%; Pf growth 96h: -13.5%; Pf growth 48h: 34.1%

How did CN(C)C1(CNC(=O)c2ccc(Cl)c(S(=O)(=O)NCc3ccco3)c2)CCCCC1 do in these assays?
Shiga inhibitor: 38.0; SARS PLP yeast: 14.7%; Cycloheximide cs: 22.8*; NS1 function inh: 15.8%; Pf growth 48h: inconclusive

What do the screens show for `Cc1c(C(=O)N2CCCCC2)c(S(=O)(=O)NCc2ccccc2Cl)c(C)n1C`?
Shiga inhibitor: -2.0; SARS PLP yeast: -8.2%; Cycloheximide cs: -3.2; NS1 function inh: -3.3%; Pf growth 96h: 13.1µM*; Pf growth 48h: -10.7%

How did COc1cc(OC)cc(N2CCN(S(=O)(=O)c3ccc(-n4cnnn4)cc3)CC2)c1 do in these assays?
Shiga inhibitor: -5.2; SARS PLP yeast: 12.3%; Cycloheximide cs: -5.9; NS1 function inh: -17.6%; Pf growth 96h: inconclusive; Pf growth 48h: 17.7%

How did C=CCN1C(=O)CSc2ccc(C(=O)N3CCC(C)CC3)cc21 do in these assays?
Shiga inhibitor: 16.3; SARS PLP yeast: 5.0%; Cycloheximide cs: -6.3; NS1 function inh: 0.4%; Pf growth 96h: 0.0%; Pf growth 48h: -13.7%

Results for O=C1c2ccccc2NC2CCCCCN12 (stereo not drawn) ?
Shiga inhibitor: 2.0; SARS PLP yeast: -9.5%; Cycloheximide cs: 4.5; NS1 function inh: -1.7%; Pf growth 96h: inconclusive; Pf growth 48h: -16.0%

Results for O=C(NCCc1ccccc1)c1cc(=O)[nH]c2ccccc12 ?
Shiga inhibitor: -4.9; SARS PLP yeast: 6.9%; Cycloheximide cs: -4.7; Pf growth 96h: -11.1%; Pf growth 48h: 17.6%

What do the screens show for `O=C(Oc1cccc(Nc2ncnc3ccccc23)c1)c1ccccc1Cl`?
Shiga inhibitor: -4.2; SARS PLP yeast: 6.3%; Cycloheximide cs: -1.4; NS1 function inh: -23.0%; Pf growth 96h: -19.3%; Pf growth 48h: inconclusive

What do the screens show for `c1ccc(CN(Cc2ccco2)C(c2ccncc2)c2nnnn2C2CCCC2)cc1` (stereo not drawn)?
Shiga inhibitor: -4.1; SARS PLP yeast: -4.7%; Cycloheximide cs: 1.3; NS1 function inh: inconclusive; Pf growth 96h: 10.4µM*; Pf growth 48h: inconclusive

What do the screens show for `CC1(C)C(=O)Nc2ccccc2N1C(=O)COc1cc(Cl)ccc1Cl`?
SARS PLP yeast: -2.0%; Pf growth 96h: inconclusive; Pf growth 48h: 11.7µM*

Results for CC(=O)Nc1ccc(NC(=O)CSc2nc3ccccc3nc2N2CCC(C)CC2)cc1 ?
Shiga inhibitor: 36.1; SARS PLP yeast: -0.9%; Cycloheximide cs: 18.8*; NS1 function inh: 9.6%; Pf growth 96h: -1.6%; Pf growth 48h: inconclusive

What do the screens show for `O=C(O)c1ccc(-c2nc(-c3ccccc3)cs2)cc1`?
Shiga inhibitor: 41.4*; SARS PLP yeast: -8.2%; Cycloheximide cs: 37.4*; Pf growth 96h: inactive; Pf growth 48h: 160.0%

What do the screens show for `S=c1[nH]nc(COc2ccccc2)n1/N=C/C(Cl)=C/c1ccccc1`?
Shiga inhibitor: -0.4; SARS PLP yeast: 0.9%; Cycloheximide cs: -3.8; NS1 function inh: inconclusive; Pf growth 96h: 148.6%; Pf growth 48h: inconclusive

Results for CCOC(=O)/C(C#N)=C1\C(=O)N(Cc2ccccc2)c2ccccc21 ?
Shiga inhibitor: 7.5; SARS PLP yeast: -2.6%; Cycloheximide cs: 0.7; NS1 function inh: 4.6%; Pf growth 96h: -13.5%; Pf growth 48h: inconclusive

How did CCOC(=O)c1cnc2c(c(C)nn2CC)c1NCCN1CCOCC1 do in these assays?
Shiga inhibitor: 1.8; SARS PLP yeast: -1.4%; Cycloheximide cs: -1.6; NS1 function inh: -5.6%; Pf growth 96h: 11.7µM*; Pf growth 48h: -24.8%

What do the screens show for `C=CCOc1cccc(C2C(C(=O)c3cc4ccccc4o3)=C(O)C(=O)N2c2cc(C)on2)c1` (stereo not drawn)?
Shiga inhibitor: 2.4; SARS PLP yeast: 1.5%; Cycloheximide cs: -2.4; NS1 function inh: 5.2%; Pf growth 96h: inconclusive; Pf growth 48h: inconclusive

What do the screens show for `O=C(CC(=O)Nc1ccc(Br)cc1)Nc1ccc(Br)cc1`?
Shiga inhibitor: 7.1; SARS PLP yeast: -0.8%; Cycloheximide cs: -1.6; NS1 function inh: -2.6%; Pf growth 96h: 41.9%; Pf growth 48h: 31.8%

How did COc1ccc([N+](=O)[O-])c(S(=O)(=O)c2ccccc2)n1 do in these assays?
Shiga inhibitor: -2.9; SARS PLP yeast: -6.9%; Cycloheximide cs: 9.2; NS1 function inh: -96.9%; Pf growth 96h: inconclusive; Pf growth 48h: -7.6%

Screening results: PubChem, National Center for Advancing Translational Sciences (NCATS)
